This is an account of results in PMC7862700, “An all-to-all approach to the identification of sequence-specific readers for epigenetic DNA modifications on cytosine”.

What all share (experiment): DAPPL (digital affinity profiling via proximity ligation, sequencing); 10 mM Tris-HCl pH 7.5, 50 mM NaCl, 1 mM DTT, 4% glycerol, room temperature, 30 min; GST-TFs on glutathione beads, 16-mer random dsDNA library, 0.1% formaldehyde crosslink after washing; high values mean tight binding
For test [1], the target named is T1, FEV (Homo sapiens, UniProt Q99581 1-238).
T1 sequence: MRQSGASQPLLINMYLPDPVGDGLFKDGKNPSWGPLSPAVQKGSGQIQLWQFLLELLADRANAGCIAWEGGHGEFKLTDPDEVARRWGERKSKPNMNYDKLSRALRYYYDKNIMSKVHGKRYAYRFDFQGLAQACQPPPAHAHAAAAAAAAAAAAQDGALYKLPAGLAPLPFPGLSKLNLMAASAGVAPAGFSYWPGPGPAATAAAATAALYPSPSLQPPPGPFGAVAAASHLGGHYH
The following applies: protein: recombinant; tags: N-terminal GST; dsDNA, one strand shown. The method, boiled down:
(§1)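 Human transcription factors carrying a GST fusion were produced in yeast, bound to glutathione beads, tagged with DNA barcodes and pooled together with a tag-only sample. Each pool was held with 200 nmole of a random double-stranded 16-mer DNA library in Tris/NaCl/DTT/glycerol buffer for 30 min at room temperature, then washed, crosslinked in 0.1% formaldehyde, proximity-ligated with BsaI/T4 ligase (1 h, 37 °C), PCR-amplified and sequenced on an Illumina NextSeq500. Binding signal is the read frequency of each hexamer for a given factor divided by its frequency in the tag-only sample.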

The target of test [2] is ETV5 (Homo sapiens, UniProt P41161 1-510). The following applies: protein: recombinant; tags: N-terminal GST; dsDNA, one strand shown. The method, boiled down: as §1
In test [3] the target is HSF1 (Homo sapiens, UniProt Q00613 1-529). The following applies: protein: recombinant; tags: N-terminal GST; chain copies: 3; dsDNA, one strand shown. The procedure, abridged:
as §1

Test [4] concerns the target T2, SPIC (Homo sapiens, UniProt Q8N5J4 1-248).
T2 sequence: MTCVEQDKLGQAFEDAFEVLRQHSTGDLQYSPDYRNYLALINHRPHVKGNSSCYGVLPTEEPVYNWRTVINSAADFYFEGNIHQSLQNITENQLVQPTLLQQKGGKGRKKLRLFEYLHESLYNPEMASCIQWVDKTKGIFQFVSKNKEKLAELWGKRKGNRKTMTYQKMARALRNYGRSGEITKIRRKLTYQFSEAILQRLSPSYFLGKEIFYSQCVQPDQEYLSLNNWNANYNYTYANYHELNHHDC
The following applies: protein: recombinant; tags: N-terminal GST; dsDNA, one strand shown. The procedure, abridged:
as §1

Test [5] addresses ELF4 (Homo sapiens, UniProt Q99607 1-663). The following applies: protein: recombinant; tags: N-terminal GST; dsDNA, one strand shown. The method, boiled down: as §1
For test [6], the target named is T3, ELK4 (Homo sapiens, UniProt P28324-2 1-405).
T3 sequence: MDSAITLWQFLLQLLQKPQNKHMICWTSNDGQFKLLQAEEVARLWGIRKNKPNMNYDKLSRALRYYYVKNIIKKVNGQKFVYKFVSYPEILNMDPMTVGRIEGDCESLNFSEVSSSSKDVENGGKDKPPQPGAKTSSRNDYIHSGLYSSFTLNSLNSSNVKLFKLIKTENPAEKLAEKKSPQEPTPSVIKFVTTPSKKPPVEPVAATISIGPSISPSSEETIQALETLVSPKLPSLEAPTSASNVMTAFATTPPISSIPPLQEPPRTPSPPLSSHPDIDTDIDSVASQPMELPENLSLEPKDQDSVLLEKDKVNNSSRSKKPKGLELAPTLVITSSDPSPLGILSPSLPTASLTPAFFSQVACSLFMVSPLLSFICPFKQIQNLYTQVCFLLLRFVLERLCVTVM
The following applies: protein: recombinant; tags: N-terminal GST; dsDNA, one strand shown. The procedure, abridged: as §1

Test [7] addresses T4, ETV2 (Homo sapiens, UniProt O00321 1-342).
T4 sequence: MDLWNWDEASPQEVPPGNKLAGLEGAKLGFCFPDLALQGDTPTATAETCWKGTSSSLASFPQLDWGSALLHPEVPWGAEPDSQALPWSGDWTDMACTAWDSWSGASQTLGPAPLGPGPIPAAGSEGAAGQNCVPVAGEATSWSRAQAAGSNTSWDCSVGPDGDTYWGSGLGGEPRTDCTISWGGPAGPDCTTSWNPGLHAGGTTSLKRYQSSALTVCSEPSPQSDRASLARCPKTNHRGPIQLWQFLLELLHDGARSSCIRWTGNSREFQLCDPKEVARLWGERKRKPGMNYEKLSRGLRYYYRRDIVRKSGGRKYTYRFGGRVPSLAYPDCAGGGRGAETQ
The following applies: protein: recombinant; tags: N-terminal GST; dsDNA, one strand shown. The method, boiled down: as §1

The target of test [8] is T5, ELF3 (Homo sapiens, UniProt P78545 1-371).
T5 sequence: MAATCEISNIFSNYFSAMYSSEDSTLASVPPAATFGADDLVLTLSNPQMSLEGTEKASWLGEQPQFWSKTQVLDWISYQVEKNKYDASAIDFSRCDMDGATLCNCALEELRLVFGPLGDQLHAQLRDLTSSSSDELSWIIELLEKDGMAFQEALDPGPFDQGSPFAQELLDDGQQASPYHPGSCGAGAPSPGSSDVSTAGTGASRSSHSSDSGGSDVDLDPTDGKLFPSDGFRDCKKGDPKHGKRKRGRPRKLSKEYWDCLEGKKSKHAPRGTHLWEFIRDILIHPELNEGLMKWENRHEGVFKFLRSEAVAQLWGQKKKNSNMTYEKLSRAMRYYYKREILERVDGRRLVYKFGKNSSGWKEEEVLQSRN
The following applies: protein: recombinant; tags: N-terminal GST; dsDNA, one strand shown. The method, boiled down: as §1

For test [9], the target named is CRX (Homo sapiens, UniProt O43186 1-299). The following applies: protein: recombinant; tags: N-terminal GST; dsDNA, one strand shown. The procedure, abridged: as §1
Test [10] has as its target ETV1 (Homo sapiens, UniProt P50549 1-477). The following applies: protein: recombinant; tags: N-terminal GST; dsDNA, one strand shown. The procedure, abridged:
as §1

Test [11] deals with T6, ERF (Homo sapiens, UniProt P50548 1-548).
T6 sequence: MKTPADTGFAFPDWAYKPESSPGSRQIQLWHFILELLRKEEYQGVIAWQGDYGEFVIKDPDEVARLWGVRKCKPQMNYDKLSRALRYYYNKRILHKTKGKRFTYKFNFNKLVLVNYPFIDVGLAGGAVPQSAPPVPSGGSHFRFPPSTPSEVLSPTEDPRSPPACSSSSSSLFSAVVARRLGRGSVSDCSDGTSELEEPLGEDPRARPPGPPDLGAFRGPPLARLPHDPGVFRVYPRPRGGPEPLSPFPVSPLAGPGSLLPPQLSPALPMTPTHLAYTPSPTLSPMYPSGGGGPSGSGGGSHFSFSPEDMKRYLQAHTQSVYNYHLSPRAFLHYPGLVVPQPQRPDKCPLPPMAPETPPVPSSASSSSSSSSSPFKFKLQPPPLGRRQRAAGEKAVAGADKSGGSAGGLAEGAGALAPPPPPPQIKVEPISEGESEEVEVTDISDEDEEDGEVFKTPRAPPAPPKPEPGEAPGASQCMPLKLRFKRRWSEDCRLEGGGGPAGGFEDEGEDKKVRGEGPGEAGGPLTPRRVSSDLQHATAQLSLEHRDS
The following applies: protein: recombinant; tags: N-terminal GST; dsDNA, one strand shown. The procedure, abridged: as §1

The target in test [12] is T7, ETV3L (Homo sapiens, UniProt Q6ZN32 1-361).
T7 sequence: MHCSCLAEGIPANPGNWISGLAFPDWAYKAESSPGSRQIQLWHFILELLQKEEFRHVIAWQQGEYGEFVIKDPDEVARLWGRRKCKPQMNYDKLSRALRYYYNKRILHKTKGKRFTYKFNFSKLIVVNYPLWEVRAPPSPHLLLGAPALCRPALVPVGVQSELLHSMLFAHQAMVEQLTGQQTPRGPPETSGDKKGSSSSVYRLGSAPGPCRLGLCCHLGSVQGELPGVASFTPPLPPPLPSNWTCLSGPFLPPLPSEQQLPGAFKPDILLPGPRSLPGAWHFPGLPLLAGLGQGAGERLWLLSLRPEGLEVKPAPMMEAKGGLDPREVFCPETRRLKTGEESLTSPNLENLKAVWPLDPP
The following applies: protein: recombinant; tags: N-terminal GST; dsDNA, one strand shown. The procedure, abridged: as §1

For test [13], the target named is T8, ETS2 (Homo sapiens, UniProt P15036 1-469).
T8 sequence: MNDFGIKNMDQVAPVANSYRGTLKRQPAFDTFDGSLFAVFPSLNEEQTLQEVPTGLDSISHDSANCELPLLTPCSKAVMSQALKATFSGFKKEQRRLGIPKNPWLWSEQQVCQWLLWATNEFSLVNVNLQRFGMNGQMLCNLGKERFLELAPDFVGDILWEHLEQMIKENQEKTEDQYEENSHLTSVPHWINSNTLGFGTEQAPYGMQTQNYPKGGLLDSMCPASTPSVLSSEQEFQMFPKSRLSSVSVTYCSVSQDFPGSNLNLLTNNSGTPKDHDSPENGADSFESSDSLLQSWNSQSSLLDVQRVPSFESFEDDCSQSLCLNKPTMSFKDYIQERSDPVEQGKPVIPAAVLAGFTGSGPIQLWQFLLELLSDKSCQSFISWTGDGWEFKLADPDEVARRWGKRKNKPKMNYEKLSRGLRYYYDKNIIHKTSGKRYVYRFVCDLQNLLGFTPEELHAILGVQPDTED
The following applies: protein: recombinant; tags: N-terminal GST; dsDNA, one strand shown. The procedure, abridged: as §1

The target of test [14] is T9, SPDEF (Homo sapiens, UniProt O95238 1-335).
T9 sequence: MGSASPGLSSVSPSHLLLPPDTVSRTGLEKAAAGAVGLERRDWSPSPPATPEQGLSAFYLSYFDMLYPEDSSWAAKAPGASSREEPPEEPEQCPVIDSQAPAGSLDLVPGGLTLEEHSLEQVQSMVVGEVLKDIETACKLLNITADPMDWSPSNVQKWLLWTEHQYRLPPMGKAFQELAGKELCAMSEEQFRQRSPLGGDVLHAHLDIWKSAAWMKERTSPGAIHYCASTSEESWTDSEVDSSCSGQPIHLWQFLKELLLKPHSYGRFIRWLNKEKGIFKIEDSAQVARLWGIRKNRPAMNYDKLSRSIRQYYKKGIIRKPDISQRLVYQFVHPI
The following applies: protein: recombinant; tags: N-terminal GST; dsDNA, one strand shown. The method, boiled down: as §1

Test [15] deals with T10, ETV7 (Homo sapiens, UniProt Q9Y603 1-341).
T10 sequence: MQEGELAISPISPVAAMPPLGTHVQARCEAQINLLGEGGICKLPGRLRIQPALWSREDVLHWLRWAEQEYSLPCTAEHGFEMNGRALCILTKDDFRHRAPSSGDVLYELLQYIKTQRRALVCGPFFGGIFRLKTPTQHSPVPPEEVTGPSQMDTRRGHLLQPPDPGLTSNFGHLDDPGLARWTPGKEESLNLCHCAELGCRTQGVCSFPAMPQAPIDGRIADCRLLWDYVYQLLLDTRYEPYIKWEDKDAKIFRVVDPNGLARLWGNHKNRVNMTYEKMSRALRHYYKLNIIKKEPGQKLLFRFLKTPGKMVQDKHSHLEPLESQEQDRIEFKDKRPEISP
The following applies: protein: recombinant; tags: N-terminal GST; dsDNA, one strand shown. The procedure, abridged: as §1

Test [16] deals with T11, ELF5 (Homo sapiens, UniProt Q9UKW6-2 1-255).
T11 sequence: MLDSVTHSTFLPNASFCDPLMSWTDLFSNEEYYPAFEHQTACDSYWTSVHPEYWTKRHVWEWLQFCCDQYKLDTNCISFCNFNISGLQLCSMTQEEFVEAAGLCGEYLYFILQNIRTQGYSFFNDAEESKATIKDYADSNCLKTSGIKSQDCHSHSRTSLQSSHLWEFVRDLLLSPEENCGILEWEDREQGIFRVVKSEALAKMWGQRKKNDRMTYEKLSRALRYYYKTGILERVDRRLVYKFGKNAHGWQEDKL
The following applies: protein: recombinant; tags: N-terminal GST; dsDNA, one strand shown. The method, boiled down: as §1

Test [17] has as its target T12, ETV3 (Homo sapiens, UniProt P41162-2 1-143).
T12 sequence: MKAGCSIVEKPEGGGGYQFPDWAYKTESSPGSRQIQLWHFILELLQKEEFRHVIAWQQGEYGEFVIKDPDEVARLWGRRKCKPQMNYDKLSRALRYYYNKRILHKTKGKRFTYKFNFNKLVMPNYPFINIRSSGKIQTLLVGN
The following applies: protein: recombinant; tags: N-terminal GST; dsDNA, one strand shown. The method, boiled down:
as §1

Test [18] addresses ETV6 (Homo sapiens, UniProt P41212 1-452). The following applies: protein: recombinant; tags: N-terminal GST; dsDNA, one strand shown. The procedure, abridged: as §1

Chain of ETV1 (P50549 whole entry): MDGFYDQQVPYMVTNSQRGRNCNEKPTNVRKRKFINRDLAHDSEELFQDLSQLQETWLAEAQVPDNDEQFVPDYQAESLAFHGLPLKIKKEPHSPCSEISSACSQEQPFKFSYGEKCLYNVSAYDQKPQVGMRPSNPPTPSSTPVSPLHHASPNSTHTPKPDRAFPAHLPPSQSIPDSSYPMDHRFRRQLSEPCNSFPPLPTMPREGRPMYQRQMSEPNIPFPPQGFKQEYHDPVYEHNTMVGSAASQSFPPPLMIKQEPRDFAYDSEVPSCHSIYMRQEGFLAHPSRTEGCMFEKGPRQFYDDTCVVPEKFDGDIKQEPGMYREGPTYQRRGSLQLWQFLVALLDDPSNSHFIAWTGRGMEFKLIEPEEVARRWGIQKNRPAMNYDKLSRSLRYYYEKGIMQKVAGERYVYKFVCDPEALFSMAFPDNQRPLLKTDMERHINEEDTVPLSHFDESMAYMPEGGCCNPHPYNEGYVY
Chain of ETV6 (P41212 whole entry): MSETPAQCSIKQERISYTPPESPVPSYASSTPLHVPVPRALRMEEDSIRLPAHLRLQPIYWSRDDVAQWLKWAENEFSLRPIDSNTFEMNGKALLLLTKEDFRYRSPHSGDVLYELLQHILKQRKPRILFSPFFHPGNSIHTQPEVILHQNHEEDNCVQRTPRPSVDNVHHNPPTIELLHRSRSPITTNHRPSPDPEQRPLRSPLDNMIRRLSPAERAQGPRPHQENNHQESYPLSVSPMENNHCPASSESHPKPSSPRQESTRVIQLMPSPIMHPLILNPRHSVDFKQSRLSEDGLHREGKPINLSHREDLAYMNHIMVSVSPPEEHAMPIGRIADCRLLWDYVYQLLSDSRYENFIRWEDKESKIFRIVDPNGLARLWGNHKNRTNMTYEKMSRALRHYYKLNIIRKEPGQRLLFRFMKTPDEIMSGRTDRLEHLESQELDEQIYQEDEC
Chain of ETV5 (P41161 whole entry): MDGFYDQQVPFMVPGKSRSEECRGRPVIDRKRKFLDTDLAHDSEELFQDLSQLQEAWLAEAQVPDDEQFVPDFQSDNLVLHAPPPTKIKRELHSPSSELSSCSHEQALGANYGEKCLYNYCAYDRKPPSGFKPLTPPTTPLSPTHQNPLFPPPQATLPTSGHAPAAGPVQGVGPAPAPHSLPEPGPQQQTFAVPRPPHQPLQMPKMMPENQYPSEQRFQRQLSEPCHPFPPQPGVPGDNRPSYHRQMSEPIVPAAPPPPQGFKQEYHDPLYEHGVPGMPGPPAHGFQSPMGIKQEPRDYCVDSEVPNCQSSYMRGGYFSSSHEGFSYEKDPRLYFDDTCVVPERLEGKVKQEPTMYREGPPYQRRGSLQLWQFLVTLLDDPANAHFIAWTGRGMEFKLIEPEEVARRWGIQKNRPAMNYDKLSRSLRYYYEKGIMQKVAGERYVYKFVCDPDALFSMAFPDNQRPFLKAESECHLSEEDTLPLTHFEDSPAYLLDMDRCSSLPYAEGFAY
Chain of CRX (O43186 whole entry): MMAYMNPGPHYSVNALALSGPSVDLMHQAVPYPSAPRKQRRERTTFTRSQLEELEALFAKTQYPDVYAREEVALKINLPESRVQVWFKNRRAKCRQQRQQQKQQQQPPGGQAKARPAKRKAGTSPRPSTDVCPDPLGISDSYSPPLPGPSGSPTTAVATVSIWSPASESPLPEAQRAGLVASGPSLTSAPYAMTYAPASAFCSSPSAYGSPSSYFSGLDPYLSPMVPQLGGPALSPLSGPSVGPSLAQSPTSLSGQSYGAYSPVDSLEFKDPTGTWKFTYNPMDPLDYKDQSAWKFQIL
Chain of HSF1 (Q00613 whole entry): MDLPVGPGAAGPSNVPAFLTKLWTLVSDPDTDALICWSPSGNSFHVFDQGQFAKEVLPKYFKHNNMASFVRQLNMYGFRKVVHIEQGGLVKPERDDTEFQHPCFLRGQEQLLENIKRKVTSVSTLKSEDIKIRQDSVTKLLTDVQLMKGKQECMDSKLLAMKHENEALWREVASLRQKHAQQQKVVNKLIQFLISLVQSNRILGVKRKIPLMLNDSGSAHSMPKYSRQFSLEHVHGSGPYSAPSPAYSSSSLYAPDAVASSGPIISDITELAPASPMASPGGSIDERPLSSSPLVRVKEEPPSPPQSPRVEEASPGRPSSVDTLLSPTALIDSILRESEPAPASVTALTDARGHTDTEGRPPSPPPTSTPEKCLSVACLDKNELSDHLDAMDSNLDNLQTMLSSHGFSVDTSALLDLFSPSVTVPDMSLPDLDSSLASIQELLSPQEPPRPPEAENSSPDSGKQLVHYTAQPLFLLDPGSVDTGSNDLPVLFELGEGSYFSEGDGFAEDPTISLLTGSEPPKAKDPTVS
Chain of ELF4 (Q99607 whole entry): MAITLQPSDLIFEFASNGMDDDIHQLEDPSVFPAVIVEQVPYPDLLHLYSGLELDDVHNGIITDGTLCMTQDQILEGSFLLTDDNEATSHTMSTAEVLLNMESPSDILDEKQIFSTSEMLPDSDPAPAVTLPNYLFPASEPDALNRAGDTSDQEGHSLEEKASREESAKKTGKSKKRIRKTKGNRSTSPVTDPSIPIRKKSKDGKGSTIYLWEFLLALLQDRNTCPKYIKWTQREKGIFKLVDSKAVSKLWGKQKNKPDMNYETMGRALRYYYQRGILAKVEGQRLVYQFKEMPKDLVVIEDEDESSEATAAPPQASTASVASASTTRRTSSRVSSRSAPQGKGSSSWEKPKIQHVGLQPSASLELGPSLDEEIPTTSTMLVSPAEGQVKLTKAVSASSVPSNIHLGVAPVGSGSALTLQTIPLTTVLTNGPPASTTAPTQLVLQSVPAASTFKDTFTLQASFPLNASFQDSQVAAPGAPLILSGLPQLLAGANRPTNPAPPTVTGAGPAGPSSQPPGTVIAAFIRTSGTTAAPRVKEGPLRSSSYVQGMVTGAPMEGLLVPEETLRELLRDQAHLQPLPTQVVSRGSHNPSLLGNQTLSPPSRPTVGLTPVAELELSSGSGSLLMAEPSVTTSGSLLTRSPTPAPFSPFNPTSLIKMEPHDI

Turning to GTATTT, the binding signal in test [1] was 1.6 fold enrichment (6-mer frequency, TF over GST control); in [2], 1.59 fold enrichment (6-mer frequency, TF over GST control); in test [3], 1.5 fold enrichment (6-mer frequency, TF over GST control); in test [4], 1.66 fold enrichment (6-mer frequency, TF over GST control); in test [5] it was 1.59 fold enrichment (6-mer frequency, TF over GST control); in [6], 1.52 fold enrichment (6-mer frequency, TF over GST control). In addition, the binding signal in test [7] is 1.69 fold enrichment (6-mer frequency, TF over GST control); in test [8], 1.39 fold enrichment (6-mer frequency, TF over GST control); in test [9], 1.73 fold enrichment (6-mer frequency, TF over GST control); in [10], 1.64 fold enrichment (6-mer frequency, TF over GST control); in test [11] it was 1.47 fold enrichment (6-mer frequency, TF over GST control); in test [12], 1.62 fold enrichment (6-mer frequency, TF over GST control). Further, the binding signal in test [13] was 1.7 fold enrichment (6-mer frequency, TF over GST control); in test [14], 1.64 fold enrichment (6-mer frequency, TF over GST control); in test [15], 1.73 fold enrichment (6-mer frequency, TF over GST control); in test [16] it was 1.62 fold enrichment (6-mer frequency, TF over GST control); in test [17] it was 1.53 fold enrichment (6-mer frequency, TF over GST control); in test [18] it was 1.79 fold enrichment (6-mer frequency, TF over GST control).
